The campaign covered roughly 350,000 compounds. About 9,900 (2.8%) were called active. Roughly 15% stayed inconclusive and do not appear here. Calls follow the shape of the dose curve; as a rule, active = well fitted activation curve with a large enough effect; inconclusive = small, poorly fitted or top-dose-only effect; inactive = no such curve, though single readings can be large or run the other way. Shown is part of a subset that was picked to be rich in actives. Where a call stands in place of a potency, no number is given.
Potency is read from the fitted curve at half-maximal effect.

The nature of the test: A quantitative high throughput screen for small molecules that induce DNA re-replication in MCF 10a normal breast cells. Also: nearly all actives have a fitted effect of over 50% in size. Conditions: MCF 10A DNA re-replication, Hoechst nuclear intensity, 48 h; series mostly up to 46.1 µM.
In the case of `CC(=NNC(=O)c1ccc2nc[nH]c2c1)c1ccc(Br)cc1`, the Potency entry is “inactive”.

With `CC1CCCC(NC(=O)c2cc(-c3ccncc3)nc3ccccc23)C1C` (stereo not drawn), the Potency entry was “inactive”.

For `CCCCN(C(=O)c1cccc(N2C(=O)c3ccccc3C2=O)c1)c1c(N)n(CCCC)c(=O)[nH]c1=O`, the Potency entry is “inactive”.

As to `O=C(C[C@H]1C/C=C\C[C@@H](NC(=O)OCC2c3ccccc3-c3ccccc32)C(=O)O[C@@H](c2ccccc2)CNC1=O)N[C@H](CO)Cc1ccccc1`, the Potency was 10.3 µM (active).

In the case of `CCCC1=Nc2cc(C(=O)NCc3ccco3)ccc2Sc2ccccc21`, the Potency is 8.2 µM (active).

Turning to `Cc1ccc(S(=O)(=O)N2CCN(C(=O)CN3C(=O)NC(C)(c4ccc(Cl)cc4)C3=O)CC2)c(C)c1` (stereo not drawn), the Potency result is “inactive”.

As for `CC1(C(=O)OCC(=O)Nc2ncc(Cl)cc2Cl)CC1(Cl)Cl` (stereo not drawn), the Potency result is “inactive”.

`Nc1cc2c(cc1Br)-c1ccc(F)cc1C2=O`: the Potency entry was “inactive”.

As for `O=C(Nc1sc2c(c1C(=O)O)CCC2)c1ccccc1F`, the Potency entry is “inactive”.

In the case of `Cc1cccc(NC(=O)c2ccc3c(=O)n(CC4CCCO4)c(=S)[nH]c3c2)c1` (stereo not drawn), the Potency result was “inactive”.

For the compound `COc1cc(CNCCN(C)C)ccc1OCc1c(F)cccc1Cl`, the Potency entry is “inactive”.

Turning to `COc1cccc2oc(CCc3ccccc3)cc(=O)c12`, the Potency entry was “inactive”.

As for `CN1CCOC1c1ccc(C2OCCN2C)cc1` (stereo not drawn), the Potency result is “inactive”.

In the case of `COc1ccc(C(C)(C)C)cc1NC(=O)CCN1C(=O)C2CCCCC2C1=O` (stereo not drawn), the Potency entry is “inactive”.

For `Cn1c(=O)c2c(nc(SCC(=O)Nc3ccccc3N3CCCCC3)n2C)n(C)c1=O`, the Potency result is “inactive”.

Take `CC(=NNC(=O)c1ccncc1)c1ccc(Cl)c(Cl)c1`: the Potency result was “inactive”.

With `COC(=O)C1=CO[C@@H](O[C@@H]2O[C@H](CO)[C@@H](O)[C@H](O)[C@H]2O)C2C1C[C@H](O)[C@@H]2C` (stereo partly drawn), the Potency result is “inactive”.

`CCc1c(Nc2ccccc2C)nc(N)[nH]c1=O`: the Potency result is “inactive”.

In the case of `COc1cccc(CC(=O)Nc2ccc(-c3csc(C)n3)cc2)c1`, the Potency is 9.2 µM (active).

Regarding `COC(C[C@@H]1O[C@@H]1C(=O)[C@H](C)OCc1ccccc1)OC`, the Potency result is “inactive”.

As to `Cn1c(=O)c2c(ncn2CCc2ccccc2)n(C)c1=O`, the Potency entry is “inactive”.

Consider `COc1ccccc1-c1nn(Cc2ccccc2)cc1C(=O)N1CCN(c2ncccn2)CC1`, for which the Potency result is “inactive”.

Consider `CC(=O)c1cccc(OCC(=O)OCC(=O)Nc2cc(S(=O)(=O)N3CCCCC3)ccc2C)c1`, for which the Potency result is “inactive”.

Turning to `COc1ccccc1C1=CC(=O)C[C@H](c2ccc(F)cc2)C1`, the Potency result is “inactive”.

`COc1ccc(C2=Nn3c(nnc3-c3ccccc3OC)SC2)cc1OC1CCCC1`: the Potency is 0.651 µM (active).

For `COc1ccc(S(=O)(=O)N2CCOCC2)cc1NC(=O)CSc1nnc(NC2CC2)s1`, the Potency entry is “inactive”.

As to `COc1ccc(C(=O)Nc2ccc(C3(C#N)CCCC3)cc2)cc1OC`, the Potency is 20.6 µM (active).

For the compound `Cc1cc(C)cc(-c2nnc(SCC(=O)NC3CC3)o2)c1`, the Potency result was “inactive”.

In the case of `COc1ccc(S(=O)(=O)N2CCCCCC2)cc1NC(=O)Cc1ccc(OC)c(OC)c1`, the Potency entry was “inactive”.

`Cc1ccc(S(=O)(=O)N(C)C2(C)CCS(=O)(=O)C2)cc1` (stereo not drawn): the Potency entry was “inactive”.

Consider `CCC(=O)Nc1sc(C(=O)N2CCCCC2)c(C)c1C#N`, for which the Potency result was “inactive”.

Turning to `CCCc1nc2oc3c(OCC)ncnc3c2c2c1COC(C)(C)C2`, the Potency result was “inactive”.

`Cn1c(=O)c2c(ncn2CC(COCc2ccccc2Cl)OCc2ccccc2Cl)n(C)c1=O` (stereo not drawn): the Potency is 13 µM (active).

As to `Cc1ccc(COc2ccc(/C=N/NC(=O)CN3CCCCC3)cc2)cc1`, the Potency entry is “inactive”.

With `N#Cc1c(/N=C/N2CCCC2)oc(-c2ccccc2)c1-c1ccccc1`, the Potency was 9.2 µM (active).

Consider `Cc1cc(C(=O)N/N=C/c2ccccc2[N+](=O)[O-])c(C)o1`, for which the Potency result was “inactive”.

For the compound `COc1ccc(CN(C)C(=O)Cc2c[nH]c3ccccc23)c(OC)c1OC`, the Potency entry is “inactive”.

For the compound `O=C(NNC(=O)c1ccc(-n2cncn2)c([N+](=O)[O-])c1)c1ccccc1`, the Potency entry is “inactive”.

On to `CC1O[C@H](OC2C(COC3OC(CO)C(O)[C@H](O)C3O)OC(OC3CC[C@]4(C)C(CC[C@@]5(C)[C@@H]4C=C[C@]46OC[C@@]7(CCC(C)(C)C[C@H]74)C(O)C[C@@]56C)C3(C)C)C(O)C2O)C(O)C(O)C1O` (stereo partly drawn), for which the Potency entry was “inactive”.

With `O=C(CN1CCCSc2ccccc21)N1CCN(S(=O)(=O)c2ccccc2)CC1`, the Potency result is “inactive”.

With `Cc1cccc(NS(=O)(=O)c2ccc(C)c(C(=O)NCC(c3ccccc3)N(C)C)c2)c1` (stereo not drawn), the Potency entry was “inactive”.

In the case of `C#CCOCCOCCOCCNc1nc(N2CCOCC2)nc(N2CCN(C(=O)[C@H](Cc3ccc(O)cc3)n3cc(CCO)nn3)CC2)n1`, the Potency result was “inactive”.

`Cc1ccc(-c2nnc(-c3ccc(NC(=O)c4cccs4)cc3)o2)cc1`: the Potency entry is “inactive”.

Take `O=S(=O)(NCCOc1cccc2cccnc12)c1ccc(F)cc1`: the Potency is 10.3 µM (active).

For `COc1ccccc1N(CCOc1ccccc1)S(=O)(=O)c1ccccc1`, the Potency entry was “inactive”.

As to `COc1ccc(CNC(=O)COC(=O)c2ccc(C)c(S(=O)(=O)N3CCOCC3)c2)cc1OC`, the Potency entry was “inactive”.

For `CCN(CC(=O)Nc1c(F)cccc1F)C(=O)c1ccc(-c2ccc(C(C)=O)cc2)o1`, the Potency entry was “inactive”.

Consider `COc1ccccc1C(CNC(=O)c1cccc(S(=O)(=O)Nc2ccc(F)cc2)c1)N(C)C` (stereo not drawn), for which the Potency entry is “inactive”.

As for `CCOC(=O)C(NC(=O)CC(C)C)(Nc1sc2c(c1C(N)=O)CCCC2)C(F)(F)F` (stereo not drawn), the Potency result is “inactive”.

Regarding `O=C(CN1C(=O)COc2ccccc21)Nc1ccc(F)cc1`, the Potency was 20.6 µM (active).

Take `COc1cc(/C=N/NC(=O)Nc2ccccc2)ccc1OCCOc1ccccc1C`: the Potency was 1.16 µM (active).

Regarding `Cc1cc2c(cc1C)NC1(C[C@H]3CCC(=O)N4CC[C@@H](C1)[C@@H]34)C(=NC(C)(C)CC(C)(C)C)N2` (stereo partly drawn), the Potency entry is “inactive”.

For the compound `CCOC(=O)C1(Cc2cccc(OC)c2)CCN(Cc2csc(C(C)=O)c2)CC1`, the Potency is 8.2 µM (active).

For `Cc1ccc(N/C=C/C(=O)c2ccccc2)cc1C`, the Potency entry was “inactive”.

Take `CCC(=O)Nc1ccc(C(=O)Nc2cccc(OC)c2)cc1`: the Potency result is “inactive”.

Turning to `CCCc1nc2c(c(=O)c3ccccc3n2C)c(=O)n1C1CCCCCC1`, the Potency was 14.6 µM (active).

With `Cc1cc2nc(C(F)(F)F)cc(-c3cccs3)n2n1`, the Potency is 0.92 µM (active).

For `CC(CC(=O)Nc1cc(C(F)(F)F)ccc1Cl)c1ccccc1` (stereo not drawn), the Potency entry was “inactive”.

As for `O=c1ccn([C@@H]2O[C@H](CNS(=O)(=O)c3cc4ccccc4s3)[C@@H](O)[C@H]2O)c(=O)[nH]1`, the Potency entry is “inactive”.

Regarding `CC1CCCCC1NC(=O)Cn1cnc2c1c(=O)n(C)c(=O)n2C` (stereo not drawn), the Potency entry was “inactive”.

For `CCc1ccc(C(=O)C(C)OC(=O)CN2C(=O)NC3(CCCC3)C2=O)cc1` (stereo not drawn), the Potency entry was “inactive”.

In the case of `Cc1cccc(OCC(=O)NC(=S)Nc2ccccc2N2CCOCC2)c1`, the Potency result was “inactive”.

On to `Cc1ccc(NC(=O)CCNC(=O)c2ccc([N+](=O)[O-])cc2)cc1S(=O)(=O)N1CCOCC1`, for which the Potency result is “inactive”.

(Values after PubChem BioAssay AID624296 (National Center for Advancing Translational Sciences (NCATS), 2012).)
